Targets with a hit are over-represented here; the source holds about 8,800 in all. About 0.5% of all pairs of compound and target were hits. Values without a mark were called inactive.
Tests used:
Test in all cases: log2 fold change, soluble protein after heating vs DMSO (PISA); higher = thermal stabilisation; K562 lysate, 10 uM; active = over 0.2 and 3.5 SD of the protein, either way, in both replicates (recomputed)
[1] = compound: CN1CC[C@H](c2c(O)cc(O)c3c(=O)cc(-c4ccccc4Cl)oc23)[C@H](O)C1 [alvocidib]
In short: (§1)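 A 30 min treatment with 10 μM compound was applied to crude K562 extract at 1 mg/mL protein in PBS pH 7.4 with 1 mM MgCl2. Heating for 3 min spanned 48°C-58°C, after which aliquots were pooled, adjusted to 0.5% NP-40 at 4°C and spun at 21,000xg for 90 min. TMTpro 16plex LC-MS/MS of the supernatant, with channel sums equalised, gave values recorded as log-two fold change in thermal stability against solvent controls, from duplicates.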

[2] = compound: CN1CCc2c(c3ccccc3n2Cc2ccc(C(=O)NO)cc2)C1 [Tubastatin A]
In short: as §1

[3] = compound: CNC(=O)C1=CC=CC=C1NC2=NC(=NC=C2Cl)NC3=C(C=C(C=C3)N4CCOCC4)OC
In short: as §1

[4] = compound: CNC(=O)c1ccc(Nc2ncc(C(F)(F)F)c(NCc3nccnc3N(C)S(C)(=O)=O)n2)cc1 [defactinib]
In short: as §1

[5] = compound: CNc1nc(-c2ccc3c(N)n[nH]c3c2)cc(N2C[C@@H](C(=O)NC3CCCCC3)CC[C@H]2C)n1
In short: as §1

[6] = compound: COC(=O)N[C@@H](C)CNc1nccc(-c2cn(C(C)C)nc2-c2cc(Cl)cc(NS(C)(=O)=O)c2F)n1 [encorafenib]
In short: as §1

[7] = compound: COC(=O)[C@H](CCSC)NC(=O)C1=C(C=C(C=C1)NC[C@H](CS)N)C2=CC=CC=C2
In short: as §1

[8] = compound: COc1cc(Nc2ncc3c(n2)-c2ccc(Cl)cc2C(c2c(F)cccc2OC)=NC3)ccc1C(=O)O [alisertib]
In short: as §1

[9] = compound: COc1cc2nc(-c3cc(F)ccc3O)nc(N[C@@H]3CNC[C@H]3C(C)(C)O)c2cc1OC
In short: as §1

[10] = compound: COc1cc2ncnc(Nc3ccc(F)c(Cl)c3)c2cc1OCCCN1CCOCC1 [gefitinib]
In short: as §1

[11] = compound: CS(=O)(=O)CCNCc1ccc(-c2ccc3ncnc(Nc4ccc(OCc5cccc(F)c5)c(Cl)c4)c3c2)o1 [lapatinib]
In short: as §1

[12] = compound: CS(=O)(=O)N1CCN(Cc2cc3nc(-c4cccc5[nH]ncc45)nc(N4CCOCC4)c3s2)CC1 [pictilisib]
In short: as §1

[13] = compound: C[C@@H](Oc1cc(-c2cnn(C3CCNCC3)c2)cnc1N)c1c(Cl)ccc(F)c1Cl [crizotinib]
In short: as §1

[14] = compound: C[C@H](C1=CC=C(C=C1)C(=O)NC2=C3C=CNC3=NC=C2)N
In short: as §1

[15] = compound: C[C@H](Nc1ncnc2nc[nH]c12)c1cc2cccc(Cl)c2c(=O)n1-c1ccccc1 [duvelisib]
In short: as §1

[16] = compound: Cc1cc(Nc2cc(CN3CCOCC3)c3nc(C)c(Cc4ccc(Cl)cc4F)n3n2)n[nH]1 [gandotinib]
In short: as §1

[17] = compound: Cc1cc(Nc2cc(N3CCN(C)CC3)nc(Sc3ccc(NC(=O)C4CC4)cc3)n2)n[nH]1 [tozasertib]
In short: as §1

[18] = compound: Cc1ccc(-n2nc(C(C)(C)C)cc2NC(=O)Nc2ccc(OCCN3CCOCC3)c3ccccc23)cc1 [doramapimod]
In short: as §1

[19] = compound: Cc1ccc(NC(=O)c2ccc(CN3CC[C@H](N(C)C)C3)c(C(F)(F)F)c2)cc1Nc1nccc(-c2cncnc2)n1 [bafetinib]
In short: as §1

[20] = compound: Cc1cccc(CC(=O)N2CCc3c2ccc(-c2cn(C)c4ncnc(N)c24)c3F)n1
In short: as §1

Sequence of UniProt Q9ULU4 (Q9ULU4 whole entry, looked up): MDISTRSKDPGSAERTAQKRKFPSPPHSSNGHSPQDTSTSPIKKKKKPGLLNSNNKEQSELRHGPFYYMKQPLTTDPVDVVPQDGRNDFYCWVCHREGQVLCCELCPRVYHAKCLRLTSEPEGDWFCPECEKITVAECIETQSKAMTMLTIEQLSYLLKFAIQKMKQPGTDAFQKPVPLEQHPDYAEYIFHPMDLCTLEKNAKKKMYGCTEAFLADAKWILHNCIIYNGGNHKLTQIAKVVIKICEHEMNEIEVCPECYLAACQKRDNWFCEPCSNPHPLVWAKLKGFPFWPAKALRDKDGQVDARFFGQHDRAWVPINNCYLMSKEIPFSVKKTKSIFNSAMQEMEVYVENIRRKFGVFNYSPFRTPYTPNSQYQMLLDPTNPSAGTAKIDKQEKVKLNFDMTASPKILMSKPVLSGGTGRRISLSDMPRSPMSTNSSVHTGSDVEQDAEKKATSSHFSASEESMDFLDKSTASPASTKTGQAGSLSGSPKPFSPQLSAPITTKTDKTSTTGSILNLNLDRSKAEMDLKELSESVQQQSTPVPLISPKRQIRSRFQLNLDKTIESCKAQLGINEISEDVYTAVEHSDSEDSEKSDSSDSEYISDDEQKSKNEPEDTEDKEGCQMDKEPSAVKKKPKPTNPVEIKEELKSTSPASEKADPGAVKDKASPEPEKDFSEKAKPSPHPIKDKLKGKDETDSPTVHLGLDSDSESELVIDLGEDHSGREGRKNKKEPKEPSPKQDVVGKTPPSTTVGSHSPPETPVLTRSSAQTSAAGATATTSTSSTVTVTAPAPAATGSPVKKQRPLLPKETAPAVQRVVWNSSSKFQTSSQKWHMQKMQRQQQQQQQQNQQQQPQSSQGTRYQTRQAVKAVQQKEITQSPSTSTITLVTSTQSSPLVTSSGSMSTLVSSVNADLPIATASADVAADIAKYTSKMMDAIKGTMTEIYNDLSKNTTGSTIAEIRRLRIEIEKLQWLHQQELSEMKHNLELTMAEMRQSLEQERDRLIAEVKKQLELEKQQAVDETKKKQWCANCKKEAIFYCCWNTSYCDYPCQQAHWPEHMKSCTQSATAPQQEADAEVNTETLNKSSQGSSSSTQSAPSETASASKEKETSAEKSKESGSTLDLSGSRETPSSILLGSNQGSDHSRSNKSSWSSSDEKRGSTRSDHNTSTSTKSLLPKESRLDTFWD
Sequence of UniProt O43149 (O43149 whole entry, looked up): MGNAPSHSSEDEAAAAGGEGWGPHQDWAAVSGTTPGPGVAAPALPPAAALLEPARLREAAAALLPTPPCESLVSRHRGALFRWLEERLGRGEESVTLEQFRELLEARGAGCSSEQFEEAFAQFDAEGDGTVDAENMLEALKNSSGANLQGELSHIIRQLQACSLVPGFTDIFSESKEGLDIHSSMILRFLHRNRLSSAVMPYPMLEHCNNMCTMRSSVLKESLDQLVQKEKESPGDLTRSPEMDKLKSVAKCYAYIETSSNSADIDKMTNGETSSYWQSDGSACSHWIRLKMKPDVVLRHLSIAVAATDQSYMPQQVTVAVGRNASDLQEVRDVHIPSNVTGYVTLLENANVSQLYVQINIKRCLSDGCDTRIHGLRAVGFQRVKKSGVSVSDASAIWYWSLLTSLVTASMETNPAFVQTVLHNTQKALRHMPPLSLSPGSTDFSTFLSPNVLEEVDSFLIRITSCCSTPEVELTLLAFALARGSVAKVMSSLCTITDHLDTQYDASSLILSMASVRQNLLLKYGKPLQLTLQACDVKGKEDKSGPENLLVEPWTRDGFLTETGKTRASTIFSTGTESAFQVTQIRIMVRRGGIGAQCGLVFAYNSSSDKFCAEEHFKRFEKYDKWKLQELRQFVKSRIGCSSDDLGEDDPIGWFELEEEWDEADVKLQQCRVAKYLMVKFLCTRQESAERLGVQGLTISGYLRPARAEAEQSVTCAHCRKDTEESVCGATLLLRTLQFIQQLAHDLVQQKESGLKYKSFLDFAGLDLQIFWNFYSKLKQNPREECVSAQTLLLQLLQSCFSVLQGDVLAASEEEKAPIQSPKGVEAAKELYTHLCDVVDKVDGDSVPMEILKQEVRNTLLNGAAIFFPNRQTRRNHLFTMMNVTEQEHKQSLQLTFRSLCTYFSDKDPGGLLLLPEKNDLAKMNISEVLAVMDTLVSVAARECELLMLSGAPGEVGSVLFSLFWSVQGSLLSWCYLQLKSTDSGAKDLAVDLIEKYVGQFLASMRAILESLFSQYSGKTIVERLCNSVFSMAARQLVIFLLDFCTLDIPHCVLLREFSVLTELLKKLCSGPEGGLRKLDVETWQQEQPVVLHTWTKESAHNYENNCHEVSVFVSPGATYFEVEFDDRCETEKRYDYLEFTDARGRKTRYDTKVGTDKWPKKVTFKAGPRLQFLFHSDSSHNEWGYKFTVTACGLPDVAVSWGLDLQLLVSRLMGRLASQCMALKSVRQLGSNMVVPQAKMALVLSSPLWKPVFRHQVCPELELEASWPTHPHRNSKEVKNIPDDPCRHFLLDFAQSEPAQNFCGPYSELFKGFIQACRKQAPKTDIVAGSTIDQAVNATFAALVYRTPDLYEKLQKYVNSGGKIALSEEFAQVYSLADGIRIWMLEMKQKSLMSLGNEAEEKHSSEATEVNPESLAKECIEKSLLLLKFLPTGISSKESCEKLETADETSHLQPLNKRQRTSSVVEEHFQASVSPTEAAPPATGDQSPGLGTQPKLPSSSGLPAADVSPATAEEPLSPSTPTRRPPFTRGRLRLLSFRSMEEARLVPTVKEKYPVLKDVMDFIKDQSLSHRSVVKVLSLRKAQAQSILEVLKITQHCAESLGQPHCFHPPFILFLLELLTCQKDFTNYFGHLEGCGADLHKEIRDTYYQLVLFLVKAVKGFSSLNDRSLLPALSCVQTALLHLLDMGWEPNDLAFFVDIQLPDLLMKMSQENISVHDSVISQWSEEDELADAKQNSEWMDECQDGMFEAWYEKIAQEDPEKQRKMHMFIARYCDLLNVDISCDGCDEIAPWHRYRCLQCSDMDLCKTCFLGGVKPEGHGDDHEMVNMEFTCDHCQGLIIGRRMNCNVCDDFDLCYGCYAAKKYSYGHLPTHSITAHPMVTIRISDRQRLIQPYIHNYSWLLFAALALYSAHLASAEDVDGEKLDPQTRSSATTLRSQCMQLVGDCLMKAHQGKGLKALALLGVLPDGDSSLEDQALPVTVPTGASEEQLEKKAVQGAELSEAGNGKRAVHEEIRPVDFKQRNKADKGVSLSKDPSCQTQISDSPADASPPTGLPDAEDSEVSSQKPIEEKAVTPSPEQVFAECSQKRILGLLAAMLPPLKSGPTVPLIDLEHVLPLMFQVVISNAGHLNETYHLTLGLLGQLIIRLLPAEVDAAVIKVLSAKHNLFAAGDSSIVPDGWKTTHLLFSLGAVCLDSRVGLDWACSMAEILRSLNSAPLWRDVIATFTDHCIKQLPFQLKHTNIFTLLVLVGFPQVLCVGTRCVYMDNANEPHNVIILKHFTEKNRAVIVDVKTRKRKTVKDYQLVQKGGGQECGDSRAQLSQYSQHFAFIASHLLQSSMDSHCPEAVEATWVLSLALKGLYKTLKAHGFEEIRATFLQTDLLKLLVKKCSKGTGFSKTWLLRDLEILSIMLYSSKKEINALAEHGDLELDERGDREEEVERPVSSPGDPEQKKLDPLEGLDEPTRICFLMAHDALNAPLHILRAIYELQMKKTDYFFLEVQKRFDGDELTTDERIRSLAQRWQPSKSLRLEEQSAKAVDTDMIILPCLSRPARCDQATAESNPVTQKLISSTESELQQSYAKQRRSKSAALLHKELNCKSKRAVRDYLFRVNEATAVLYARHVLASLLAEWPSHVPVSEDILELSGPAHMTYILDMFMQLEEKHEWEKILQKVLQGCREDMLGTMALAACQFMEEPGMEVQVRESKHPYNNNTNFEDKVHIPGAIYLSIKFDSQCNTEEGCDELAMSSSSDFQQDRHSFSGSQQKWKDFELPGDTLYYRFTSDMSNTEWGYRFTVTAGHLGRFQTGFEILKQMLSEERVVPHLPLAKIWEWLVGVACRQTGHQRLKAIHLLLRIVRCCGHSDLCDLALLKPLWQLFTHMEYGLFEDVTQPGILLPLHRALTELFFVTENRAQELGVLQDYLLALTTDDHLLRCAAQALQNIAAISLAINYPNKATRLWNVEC
Sequence of UniProt Q9HCS7 (Q9HCS7 whole entry, looked up): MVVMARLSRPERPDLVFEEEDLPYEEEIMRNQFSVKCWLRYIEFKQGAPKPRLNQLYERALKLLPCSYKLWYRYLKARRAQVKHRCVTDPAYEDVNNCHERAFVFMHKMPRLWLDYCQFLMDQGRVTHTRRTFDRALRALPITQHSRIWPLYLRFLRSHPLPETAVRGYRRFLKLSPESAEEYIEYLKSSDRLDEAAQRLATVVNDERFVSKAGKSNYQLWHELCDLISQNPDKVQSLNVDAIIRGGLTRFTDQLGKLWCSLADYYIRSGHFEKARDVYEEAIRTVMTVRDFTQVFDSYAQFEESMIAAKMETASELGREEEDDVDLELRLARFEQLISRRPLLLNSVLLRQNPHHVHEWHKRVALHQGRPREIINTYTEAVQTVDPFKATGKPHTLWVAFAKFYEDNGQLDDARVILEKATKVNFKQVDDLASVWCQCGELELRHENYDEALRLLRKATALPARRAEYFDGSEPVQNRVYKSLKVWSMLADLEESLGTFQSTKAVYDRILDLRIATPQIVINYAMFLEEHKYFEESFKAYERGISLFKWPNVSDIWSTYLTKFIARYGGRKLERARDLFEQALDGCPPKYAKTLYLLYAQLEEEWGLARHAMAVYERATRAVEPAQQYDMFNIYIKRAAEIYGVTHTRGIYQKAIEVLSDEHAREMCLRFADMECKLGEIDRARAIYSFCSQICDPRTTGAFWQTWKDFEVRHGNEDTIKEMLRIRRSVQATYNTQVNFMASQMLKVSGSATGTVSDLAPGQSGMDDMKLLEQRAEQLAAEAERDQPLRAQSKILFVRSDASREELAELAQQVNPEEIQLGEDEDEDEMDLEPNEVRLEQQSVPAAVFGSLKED

Row | Target | log2 fold change [1] | log2 fold change [2] | log2 fold change [3] | log2 fold change [4] | log2 fold change [5] | log2 fold change [6] | log2 fold change [7] | log2 fold change [8] | log2 fold change [9] | log2 fold change [10] | log2 fold change [11] | log2 fold change [12] | log2 fold change [13] | log2 fold change [14] | log2 fold change [15] | log2 fold change [16] | log2 fold change [17] | log2 fold change [18] | log2 fold change [19] | log2 fold change [20]
1 | VPS11 (UniProt Q9H270) | 0.039 | -0.113 | 0.023 | 0.022 | -0.026 | 0.016 | -0.096 | 0.002 | 0.019 | -0.007 | -0.025 | -0.027 | -0.029 | -0.008 | -0.04 | -0.083 | 0.024 | 0.039 | -0.077 | 0.065
2 | UTP18 (UniProt Q9Y5J1) | 0.009 | -0.05 | 0.075 | -0.086 | -0.049 | -0.028 | 0.006 | -0.032 | -0.05 | -0.046 | 0.032 | 0.125 | -0.05 | 0.097 | -0.065 | -0.055 | 0.074 | -0.025 | -0.084 | -0.038
3 | ZMYM1 (UniProt Q5SVZ6) | -0.162 | -0.098 | 0.071 | -0.035 | 0.067 | 0.063 | -0.038 | -0.008 | 0.03 | 0.009 | 0.101 | -0.037 | -0.008 | -0.25 (active) | -0.04 | 0.226 | -0.021 | 0 | -0.097 | 0.284 (active)
4 | WDCP (UniProt Q9H6R7) | 0.019 | -0.138 | 0.025 | 0.005 | 0.032 | 0.024 | -0.019 | 0.01 | 0.062 | -0.017 | -0.048 | 0.017 | -0.079 | 0.022 | 0.038 | -0.058 | -0.03 | -0.02 | -0.027 | 0.002
5 | VPS18 (UniProt Q9P253) | -0.016 | -0.106 | 0.011 | -0.057 | -0.008 | 0.019 | -0.125 | 0.005 | -0.006 | 0.006 | 0.009 | -0.017 | -0.049 | -0.056 | -0.04 | -0.032 | -0.003 | -0.004 | -0.06 | 0.047
6 | XPO1 (UniProt O14980) | 0.005 | -0.096 | -0.011 | 0.016 | -0.013 | 0.034 | -0.101 | 0.013 | 0.023 | -0.007 | -0.039 | 0 | -0.034 | -0.037 | -0.026 | -0.043 | 0.021 | -0.001 | -0.02 | 0.07
7 | ZBTB33 (UniProt Q86T24) | -0.028 | -0.005 | -0.178 | -0.062 | 0.119 | 0.018 | -0.004 | -0.059 | -0.307 | 0.086 | 0.047 | 0.149 | -0.111 | -0.165 | -0.041 | 0.028 | 0.048 | 0.022 | 0.046 | 0.048
8 | UPF3B (UniProt Q9BZI7) | -0.105 | -0.001 | 0.023 | -0.015 | 0.011 | 0.011 | 0.049 | 0.021 | -0.021 | -0.038 | 0.005 | 0.021 | 0.007 | -0.171 | 0.016 | 0.037 | 0.031 | 0.003 | -0.012 | 0.067
9 | ZDHHC18 (UniProt Q9NUE0) | -0.09 | -0.016 | 0.222 | 0.029 | -0.044 | -0.038 | 0.042 | -0.131 | -0.036 | -0.069 | 0.029 | 0.078 | -0.023 | -0.017 | 0.013 | -0.149 | -0.061 | 0.054 | -0.068 | -0.11
10 | VPS33A (UniProt Q96AX1) | -0.01 | -0.077 | 0.033 | 0.012 | -0.011 | 0.028 | -0.044 | 0.021 | -0.022 | 0.027 | 0 | -0.005 | -0.025 | -0.03 | 0.039 | -0.043 | 0.01 | 0 | 0.014 | 0.036
11 | XAB2 (UniProt Q9HCS7) | -0.003 | -0.039 | 0.012 | 0.008 | 0.014 | -0.045 | 0.2 | -0.017 | 0.025 | 0.046 | -0.02 | -0.051 | -0.096 | 0.025 | 0.038 | -0.055 | -0.073 | 0.01 | 0.065 | 0.028
12 | WDR3 (UniProt Q9UNX4) | 0.008 | -0.099 | -0.013 | 0.031 | -0.048 | -0.008 | 0.046 | 0.03 | -0.007 | -0.01 | -0.012 | -0.113 | -0.003 | -0.054 | 0.008 | -0.022 | 0.003 | 0.01 | -0.083 | 0.14
13 | USP48 (UniProt Q86UV5) | -0.193 | -0.069 | 0.123 | 0.024 | 0.054 | -0.016 | 0.018 | -0.015 | 0.09 | -0.069 | -0.05 | 0.037 | 0.13 | -0.577 (active) | -0.022 | 0.068 | 0.035 | -0.181 | -0.134 | 0.182
14 | ZMYND8 isoform 19 (UniProt Q9ULU4) | 0 | -0.091 | 0.017 | 0.104 | -0.052 | -0.002 | 0.065 | 0.022 | -0.046 | -0.023 | -0.017 | -0.044 | -0.109 | -0.105 | -0.006 | 0.092 | 0.035 | 0.001 | -0.028 | 0.049
15 | ZZEF1 (UniProt O43149) | 0.005 | -0.025 | 0.017 | -0.022 | 0.017 | 0.022 | 0.065 | -0.022 | 0.007 | 0.008 | -0.023 | -0.024 | -0.092 | -0.113 | 0.028 | 0.038 | -0.011 | 0.029 | -0.083 | 0.123
16 | ZNF598 isoform 3 (UniProt Q86UK7) | -0.01 | -0.095 | 0.025 | 0.004 | 0.015 | 0.004 | -0.039 | 0.009 | 0.012 | 0.007 | 0.027 | 0.005 | 0.006 | -0.01 | -0.01 | 0.023 | 0.048 | 0.024 | -0.012 | 0.015

Reference: the supplement of paper PMC10849652
